Most compounds without a hit are left out; they make up all but 21% or so of the library.
Pf growth 48h – Primary qHTS for delayed death inhibitors of the malarial parasite plastid, 48 hour incubation. P. falciparum luciferase growth in erythrocytes, 48 h. Potency, µM (series often up to 28.7 µM), most hits filed as inhibitors. hit rate 5.9% among 310,000. AID 504832, 2011
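Parasite viability was followed by luminescence of a genomically integrated firefly luciferase. Cultures held 0.1% parasitemia at 2% hematocrit (final), incubated under 5% CO2 at 37 C.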
Cycloheximide cs – Cycloheximide Counterscreen for Small Molecule Inhibitors of Shiga Toxin | cell reporter, cycloheximide protein synthesis inhibition counterscreen | max response, % | hit rate 12% among 300,000 | AID 2314, 2010; in the data active = max response mostly above about 13%, no sharp cut-off; inactive = mostly below about 14%; also: read at 38.3 µM for the half of the compounds with a filed dose
Pf growth 96h – Primary qHTS for delayed death inhibitors of the malarial parasite plastid, 96 hour incubation; P. falciparum luciferase reporter growth, 96 h; Potency, µM (series often up to 28.7 µM), most hits filed as inhibitors; hit rate 6.9% among 320,000; AID 504834, 2011
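Readout is luminescence from an integrated firefly luciferase in P. falciparum. Red cells, 2% hematocrit and 0.05% parasitemia final, were cultured with compound through two parasite generations (96 hours) at 37 C, 5% CO2.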
Shiga inhibitor – A qHTS for Small Molecule Inhibitors of Shiga Toxin; Vero cells, Shiga toxin protein synthesis inhibition reporter; inhibition, % at 38.7 µM; hit rate 9.2% among 290,000; AID 2315, 2010; in the data active = inhibition mostly above about 28%, no sharp cut-off; inactive = mostly below about 43%
Hits are given with their value; - = inactive; ? = inconclusive; . = no result shown; [ ] = remark or other dose. Unless noted, calls follow the shape of the dose curve; as a rule, active = well fitted inhibition curve with a large enough effect; inconclusive = small, poorly fitted or top-dose-only effect, or another doubt; inactive = no such curve, though single readings can be large or run the other way.

SMILES	Pf growth 48h	Cycloheximide cs	Pf growth 96h	Shiga inhibitor
O=c1[nH]c(C2CCCN(S(=O)(=O)Cc3ccccc3)C2)nc2c1nnn2Cc1cccc(Cl)c1 (stereo not drawn)	12µM	-	-	-
CC(=O)N1c2ccccc2C2(O)N=C(C)SC12 (stereo not drawn)	-	12	-	-
O=C1c2ccccc2C(=O)N1c1cccc(-c2nc3ccccc3o2)c1	-	-	.	-
CC(C)CCNc1nc(-c2ccco2)c2c(c1C#N)CCCC2	.	-	13.1µM	-
O=C(NC1CCCCC1)C(c1ccccc1)N(Cc1cccnc1)C(=O)c1csnn1 (stereo not drawn)	?	-	-	-
COc1ccccc1CNC(=O)c1ccc2c(c1)OCO2	-	-	-	-
COc1ccc(C(C)=O)cc1CSc1nnc(Nc2ccccc2C)s1	?	-	4.1µM	-
CC(C)C(=O)Nc1ccc([N+](=O)[O-])cc1Br	-	-	-	-
COc1ccccc1N1CCN(C(=O)CNC(=O)c2cn(-c3ccccc3OC)c(=O)c3ccccc23)CC1	?	14.5	?	-
CN(CC(=O)Nc1ccc(F)cc1)S(=O)(=O)c1ccc2c(c1)c(=O)n(C)c(=O)n2C	-	-	-	-
NNC(=O)CNC(=O)c1cccc(Br)c1	-	-	-	-
Cc1ccccc1NS(=O)(=O)c1ccc(C(=O)N2CCCC(C(F)(F)F)C2)cc1 (stereo not drawn)	?	.	-	.
COc1ccc(C(=O)COC(=O)c2ccn(C)n2)cc1	-	42	-	104
COC(=O)c1c(-c2ccccc2)csc1NC(=O)c1c(-c2ccccc2)noc1C	13µM	-	?	-
CC(=O)Nc1ccccc1OCc1nnc(-c2ccc(Cl)cc2)o1	-	28	-	-
O=C(Nc1ccc(Br)cc1)Nc1ccccc1F	-	50	-	107
NC(=O)c1ccsc1NC(=O)c1ccc(S(=O)(=O)N2CCCc3ccccc32)cc1	?	-	10µM	-
CCSc1ccccc1C(=O)N=C1NC(=O)CC2C(=O)NCCN12 (stereo not drawn)	-	-	-	-
COc1ccc(C(=O)C=CNNC(=O)c2ccc(Cl)cc2)cc1	?	16	-	.
Cc1c(NC(=O)CCCCCN2C(=O)C3C4C=CC(C4)C3C2=O)c(=O)n(-c2ccccc2)n1C (stereo not drawn)	-	-	9.28µM	-
COc1cccc(CN2CCNC(=O)C2CC(=O)NCCc2nc(C)c(C)s2)c1OC (stereo not drawn)	-	-	-	-
COc1ccc(C/C(=N\O)c2ccc(OC)cc2)cc1	-	-	-	-
CC1CCCN(C(=O)CNS(=O)(=O)c2cccs2)C1 (stereo not drawn)	-	27	?	-
CN(C)CCN(C(=O)c1ccc2ccccc2c1)c1nc2ccc(F)cc2s1	-	18	-	-
O=C(NC(=S)Nc1ncc(Br)cc1Br)c1ccccc1	-	35	-	94
SMILES	Pf growth 48h	Cycloheximide cs	Pf growth 96h	Shiga inhibitor
CCC(C)(C)NC(=O)C(c1ccc(C)cc1)N(Cc1ccco1)C(=O)Cn1nnc2ccccc21 (stereo not drawn)	?	-	-	-
CCOC(=O)C(Cc1ccc(NC(C)=O)cc1)N1C(=O)c2ccccc2C1=O (stereo not drawn)	-	.	-	.
CCOc1ccc(N(CC(=O)NCCc2ccccc2)C(=O)CCC(=O)Nc2nccs2)cc1	?	-	-	-
CCOC(=O)C1CCN(C(=O)CSCc2nc(-c3ccc(OCC)cc3)oc2C)CC1	?	15.4	-	-
Nc1ccc2nc(-c3cccc(-c4nc5ccc(N)cc5[nH]4)n3)[nH]c2c1	2.1µM	-	0.52µM	-
CN1C(=S)SC(/[N+]([O-])=C/c2cccnc2)C1(C)C (stereo not drawn)	-	-	3.7µM	-
Cc1ccc(NC(=O)/C=C/c2cccs2)c([N+](=O)[O-])c1	-	41	-	63
Cc1cc(Br)ccc1NC(=O)CN(C)C(=O)c1ccc2ccccc2n1	-	.	-	.
O=C1Nc2ccccc2C1(O)C/C(=N/O)c1ccccc1 (stereo not drawn)	-	-	-	-
CN(CCCC(=O)NCCc1ccccc1)S(=O)(=O)c1ccc([N+](=O)[O-])cc1	-	-	-	-
CCn1c(SCC(=O)NNC(=O)Cc2ccccc2)nnc1-c1ccncc1	1.5µM	-	0.33µM	-
O=C(COc1ccccc1)Nc1ccncc1Cl	-	52	-	92
O=C(Nc1ccccc1)Nc1ccc(C(=O)N2CCOCC2)cc1	-	46.2	-	62.2
Cn1nc(C(F)(F)F)c(C(=O)Nc2ccc(F)cc2F)c1Sc1cccc(C(F)(F)F)c1	9.3µM	-	8.3µM	-
Nc1ccc(OCc2ccccc2)cc1	-	17.1	?	36.2
COc1ccc(NC(=S)Nc2ncccc2C)cc1OC	-	46.4	-	75.6
O=C(COC(=O)c1cc(Cl)ccc1Cl)Nc1ccc2[nH]c(=O)[nH]c2c1	-	.	-	.
COc1ccc(NC(=O)CN(C)C(=O)c2ccc3[nH]c4c(c3c2)CC(C)CC4)cc1 (stereo not drawn)	-	.	-	.
CSc1ccccc1NC(=O)COC(=O)CCc1ccccc1	-	-	-	-
O=C(NCCC(=O)N1CCc2ccccc21)c1ccccc1Cl	-	-	-	-

High-throughput results: PubChem, National Center for Advancing Translational Sciences (NCATS)
